Measurements: PubChem BioAssay (NCATS)
Results filed as inconclusive are left out. The source made the active and inactive calls. The call rests on the fitted dose curve; in most records, active means well fitted inhibition curve with a large enough effect; inconclusive means small, poorly fitted or top-dose-only effect, or effect the other way; inactive means flat fitted curve, though single readings scatter.

Biological target: ATP-dependent 6-phosphofructokinase (Trypanosoma brucei brucei) (UniProt O15648)
Experiment: qHTS Assay to Find Inhibitors of T. brucei phosphofructokinase: hit validation (AID 492961);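 further: luminescence reports ADP formed as PFK phosphorylates fructose-6-phosphate with ATP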
Conditions: T. brucei PFK, ADP-Glo luminescence; series mostly up to 51.4 µM; activity change, negative = inhibition: at the top concentration
Method in brief: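 ADP-Glo luminescence read-out of ADP formed by 1.25 nM PFK from 0.1 mM ATP and 0.5 mM F6P (TEA pH 8.0, 45 min, RT). Compounds titrated; activity normalized to no-enzyme and full-enzyme controls.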
On the % scale 0 is the no-effect control and ±100 the full control effect.

Chain of ATP-dependent 6-phosphofructokinase (Trypanosoma brucei brucei) (O15648 whole entry, looked up): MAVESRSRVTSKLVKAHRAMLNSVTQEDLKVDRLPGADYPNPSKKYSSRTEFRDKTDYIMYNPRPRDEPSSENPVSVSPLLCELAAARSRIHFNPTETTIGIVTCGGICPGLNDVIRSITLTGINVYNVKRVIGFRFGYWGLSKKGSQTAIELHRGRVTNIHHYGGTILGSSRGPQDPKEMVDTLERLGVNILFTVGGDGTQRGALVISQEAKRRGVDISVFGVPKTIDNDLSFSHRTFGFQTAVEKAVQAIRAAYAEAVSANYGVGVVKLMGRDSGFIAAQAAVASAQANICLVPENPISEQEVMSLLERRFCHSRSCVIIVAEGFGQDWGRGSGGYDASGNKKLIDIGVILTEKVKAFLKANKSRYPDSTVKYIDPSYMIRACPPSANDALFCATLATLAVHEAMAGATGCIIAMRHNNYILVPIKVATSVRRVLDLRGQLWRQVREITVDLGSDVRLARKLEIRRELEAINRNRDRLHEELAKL

SMILES | activity change, negative = inhibition
C[N+]1(C)[C@@H]2CC(OC(=O)C(O)(c3cccs3)c3cccs3)C[C@H]1[C@@H]1O[C@@H]12 (stereo partly specified) | -3.58% (inactive)
CC1(O)CCC(C(C)(C)O)CC1 (stereo unspecified) | 6.76% (inactive)
CC/C(=C(/CC)c1ccc(OP(=O)(O)O)cc1)c1ccc(OP(=O)(O)O)cc1 | 0.82% (inactive)
C/C(=C\C(=O)OCCCCCCCCC(=O)O)C[C@@H]1OC[C@H](C[C@@H]2O[C@H]2[C@@H](C)[C@H](C)O)[C@@H](O)[C@H]1O | 2.38% (inactive)
CN(C)CCC=C1c2ccccc2C(C)(C)c2ccccc21 | -1.73% (inactive)
CNC(=O)C[C@@H](N)C(=O)N[C@@H](C(=O)N[C@@H]1C(=O)N2[C@@H]1SC(C)(C)[C@@H]2C(=O)O)c1ccc(O)cc1 | 3.96% (inactive)
CCCCCCCCCCCCCCCCCCCCCC(=O)Nc1ccn([C@@H]2O[C@H](CO)[C@@H](O)[C@@H]2O)c(=O)n1 | 0% (inactive)
c1ccc2ccccc2c1 | -3.43% (inactive)
CCN(CC)CCC(=O)N1c2ccccc2Sc2ccc(C(F)(F)F)cc21 | 15.2% (inactive)
CC(=O)c1ccc2c(c1)N(CCCN1CCN(CCO)CC1)c1ccccc1S2 | -6.7% (inactive)
CCC(O)c1ccccc1 (stereo unspecified) | -0.52% (inactive)
OC[C@H]1O[C@@](CO)(O[C@H]2O[C@H](CO)[C@@H](O)[C@H](O)[C@H]2O)[C@@H](O)[C@@H]1O | -5.18% (inactive)
Oc1ccc(Cl)c2c1CCC2 | -2.38% (inactive)
C[C@]12CCC(=O)C[C@@H]1CC[C@@H]1[C@@H]2CC[C@]2(C)C=CC[C@@H]12 | 10.3% (inactive)
CN1C(C(=O)Nc2ccccn2)C(=O)c2sc(Cl)cc2S1(=O)=O (stereo unspecified) | -4.61% (inactive)
CC(C)(C)CC(C)(C)c1ccc(OCCO)cc1 | 4.02% (inactive)
CN1CCC(OC(=O)C(Oc2ccc(Cl)cc2)Oc2ccc(Cl)cc2)CC1 | 6.05% (inactive)
N#Cc1ccc2c(c1)N(CCCN1CCC(O)CC1)c1ccccc1S2 | -0.594% (inactive)

SMILES | activity change, negative = inhibition
COC(=O)[C@@H](N)CS | 2.57% (inactive)
CC(C)[C@@H](N)C(=O)O | 7.66% (inactive)
COc1ccc(/C=C/C(=O)O)cc1 | 12.3% (inactive)
CC/C=C\C/C=C\C/C=C\C/C=C\C/C=C\CCCC(=O)O | 0.532% (inactive)
O=C(NNCS(=O)(=O)O)c1ccncc1 | 0% (inactive)
CCOC(C)OCC | 5.81% (inactive)
CCN(CC)C(=S)S | 7.93% (inactive)
CCCCCCCCCC(=O)NO | 3.22% (inactive)
CC1(C)S[C@@H]2[C@H](NC(=O)C3(N)CCCCC3)C(=O)N2[C@H]1C(=O)O | -1.86% (inactive)
CC/C=C\C/C=C\C/C=C\C/C=C\C/C=C\C/C=C\CCC(=O)O | 5.78% (inactive)
OCCCNc1ccccc1 | -2.68% (inactive)
C=CC(C)(O)CC/C=C(\C)CCC=C(C)C (stereo unspecified) | 3.09% (inactive)
O=C(O)c1ccc(NC(=O)[C@H](Cc2ccc(O)cc2)NC(=O)c2ccccc2)cc1 | 1.84% (inactive)
CCN(CC)CCC(=O)N1c2ccccc2Sc2ccc(Cl)cc21 | 6.85% (inactive)
NCCN | 9.08% (inactive)
CC(C)[C@H](N)C(=O)OCC(CO)OCn1cnc2c(=O)[nH]c(N)nc21 (stereo partly specified) | -1.92% (inactive)
C[C@H](O)CN(C)C | -1.72% (inactive)
NC(N)=O | 0.386% (inactive)
